Values without a mark were called inactive.
System: Vero E6 infected with SARS-CoV-2
Experiment: inhibition of SARS-CoV-2 cytopathic effect; higher = more antiviral protection, active = above 15
Details: 48 h

SMILES	inhibition of SARS-CoV-2 cytopathic effect (1 nM) [%]	inhibition of SARS-CoV-2 cytopathic effect (8.33 nM) [%]	inhibition of SARS-CoV-2 cytopathic effect (100 nM) [%]	inhibition of SARS-CoV-2 cytopathic effect (833.33 nM) [%]	inhibition of SARS-CoV-2 cytopathic effect (10000 nM)
Cn1c([N+](=O)[O-])cnc1COC(N)=O [ronidazole]	2.87	0.97	1.04	2.17	2.12%
O=c1[nH]c(CCl)nc2sc3c(c12)CCCC3	-1.17	-1.84	-1.12	0.17	12.3%
CN(C)CC(c1ccc(O)cc1)C1(O)CCCCC1 (stereo not given) [desvenlafaxine]	1.5	3.55	4.53	1.89	0.99%
COc1cccc(OC)c1-c1cc(C(=O)N[C@@H](CC(C)C)C(=O)O)nn1-c1ccnc2cc(Cl)ccc12	2.48	1.4	-0.45	-0.64	-0.46%
Oc1cc(O)cc(O)c1 [phloroglucin]	3.42	1.38	2.28	2.17	-2.03%
COC(=O)N[C@H](C(=O)N1CCC[C@H]1c1ncc(-c2ccc(-c3ccc(-c4cnc([C@@H]5CCCN5C(=O)[C@@H](NC(=O)OC)C(C)C)[nH]4)cc3)cc2)[nH]1)C(C)C [daclatasvir]	-1.73	0.14	-0.71	-2.47	-0.59%
CCN1CCN(Cc2ccc(C(=O)Nc3ccc(C)c(Oc4ccc5c(c4)CC(=O)N5)c3)cc2C(F)(F)F)CC1	-1.15	-1.24	1.47	3.18	56% (active)

From the supplement of paper PMC13380429
